This is a sample that favours compounds with a hit; in the whole collection about 2.8% have one here.
HSP90 inh = inhibitors of HSP90 luciferase refolding in rabbit reticulocyte lysate; luciferase refolding luminescence, 3 h; inhibition, % at 5.6 µM; 290,000 compounds, 0.91% hits; AID 1789;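 active = inhibition above the screen-wide mean plus 3 SD, computed separately per campaign, cut at about 16% in these data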;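 also: 0% = DMSO wells and 100% = 60 µM geldanamycin wells; inhibitors lower the luminescence because luciferase stays unfolded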
SENP6 block = blocks the human protease SENP6. Recombinant SENP6 catalytic domain, aminoluciferin luminescence. 330,000 compounds, 1.8% hits. Q9GZR1. inhibition, % at 10 µM;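 active = inhibition above about 50% at the single tested dose, limit read from the data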;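 also: plate controls were DMSO wells with enzyme for no effect and DMSO wells lacking enzyme for full effect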
Target sequence (Q9GZR1 628-1112 limits assumed): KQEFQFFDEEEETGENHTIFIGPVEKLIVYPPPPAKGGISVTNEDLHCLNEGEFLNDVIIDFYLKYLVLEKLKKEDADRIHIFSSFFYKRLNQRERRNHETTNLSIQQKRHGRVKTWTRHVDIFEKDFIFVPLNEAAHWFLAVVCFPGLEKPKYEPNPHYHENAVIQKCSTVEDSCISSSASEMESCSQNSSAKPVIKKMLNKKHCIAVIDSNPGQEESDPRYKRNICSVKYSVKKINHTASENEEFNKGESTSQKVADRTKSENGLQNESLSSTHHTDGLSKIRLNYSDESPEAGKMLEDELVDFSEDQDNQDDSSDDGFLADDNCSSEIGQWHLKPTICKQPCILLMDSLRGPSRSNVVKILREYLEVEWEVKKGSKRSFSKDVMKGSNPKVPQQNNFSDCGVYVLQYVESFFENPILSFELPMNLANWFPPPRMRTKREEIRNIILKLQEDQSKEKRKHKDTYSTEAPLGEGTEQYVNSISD
SENP8 block-1 = blocks human SENP8 cleavage of Nedd8 substrate | Q96LD8 | 360,000 compounds, 0.64% hits | AID 602440 | recombinant SENP8, Nedd8 substrate fluorescence | inhibition, % at 20 µM; in the data active = inhibition mostly above about 40%, no sharp cut-off; inactive = mostly below about 27%
Target sequence (Q96LD8 whole entry, looked up): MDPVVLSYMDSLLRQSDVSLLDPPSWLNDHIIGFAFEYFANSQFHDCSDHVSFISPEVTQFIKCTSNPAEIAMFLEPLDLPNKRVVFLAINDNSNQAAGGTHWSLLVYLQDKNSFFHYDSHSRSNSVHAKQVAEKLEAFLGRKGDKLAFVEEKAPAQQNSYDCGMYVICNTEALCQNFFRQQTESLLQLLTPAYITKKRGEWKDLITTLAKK
SENP7 block = SENP7 protease inhibition | AID 434973 | recombinant SENP7, Z-RLRGG-aminoluciferin luminescence, 40 min | inhibition, % at 5 µM | Q9BQF6 | 330,000 compounds, 1.5% hits;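 active = inhibition above about 50% at the single test dose, limit read from the data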;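 also: plate controls were DMSO with enzyme for no effect and no enzyme buffer wells for full effect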
SENP8 block-2 = inhibitors of human SENP8 protease | 330,000 compounds, 1.2% hits | inhibition, % at 10 µM | purified SENP8, Z-RLRGG-aminoluciferin cleavage, luminescence; in the data active = inhibition above about 50%
Platelet DG rel = modulates dense granule release in human platelets; human platelet-rich plasma, SFLLRN dense granule ATP release, luminescence; inhibition, %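 (compounds screened at 7.5 µM in platelet-rich plasma)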; 300,000 compounds, 0.22% hits; AID 1663;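 active = mean replicate score, as percent of positive control, at or above 50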
Numbers without * were called inactive; nt = no result shown.

SMILES | HSP90 inh | SENP6 block | SENP8 block-1 | SENP7 block | SENP8 block-2 | Platelet DG rel
O=C(O)/C=C/c1ccc(O)cc1 | nt | 13.0 | 26.4 | -3.8 | 2.0 | -6.5
O=C1C=C(N2CCOCC2)c2ccccc2C1=O | 10.9 | 90.4* | -149.5 | 90.3* | 93.7* | -2.2
O=C(c1cccn2c(=O)c3cc4ccccc4cc3nc12)N1CCN(c2ccccc2)CC1 | 0.4 | 45.2 | nt | 69.8* | 27.8 | 0.0
COc1ccc(C(=O)Nc2ccccc2C(=O)N/N=C/c2ccccn2)cc1OC | 4.2 | -11.6 | -151.2 | -14.5 | -13.2 | 55.8*
O=C(COC(=O)C1(c2ccccc2F)CCCC1)N1CCNC1=O | nt | -10.6 | 7.3 | -1.2 | 0.6 | nt
O=C(O)c1ccc(-c2ccccc2)[nH]1 | -1.3 | -8.9 | 8.2 | 0.0 | 2.0 | -4.3
O=c1oc(Nc2ccccc2Cl)nc2ccccc12 | 8.8 | nt | -96.6 | nt | nt | 17.5
CCOC(=O)c1ccc(-c2csc(NC(=O)CN3CCC(C)CC3)n2)cc1 | -2.6 | 9.8 | -94.5 | -1.5 | 3.1 | 9.6
c1ccc(C2=Nc3ccccc3SC2c2nc3ccccc3[nH]2)cc1 (stereo unspecified) | 2.8 | 52.4* | nt | 54.5* | 26.7 | -15.2
Cc1ccc2c(c1)COc1c3ccc(C(=O)NCC4CC4)cc3nn1-2 | nt | 0.1 | -326.9 | -1.5 | 0.0 | -4.7
CC(=O)c1ccc(NC(=S)Nc2cccc3ccccc23)cc1 | 9.1 | 91.2* | -389.7 | 52.9* | 64.5* | -1.3
O=C(c1ccc(OC2CCN(Cc3ccccn3)CC2)cc1)N1CCC[C@H]1CO | 16.3* | -27.0 | 4.8 | -12.2 | -12.3 | -5.6
COC(=O)c1ccc(C2Nc3cccc4cccc(c34)N2)cc1 | 3.7 | 27.4 | 54.0* | 12.1 | 1.5 | -0.2
O=C(Nc1ncccc1O)c1ccc2c(c1)OCO2 | nt | -2.9 | 8.6 | 18.6 | -17.6 | 7.2
Cc1nn2cc(-c3cccc(Cl)c3)cnc2c1Cl | 0.7 | -0.6 | 21.4 | 70.8* | 19.6 | 9.3
O=C(N/N=C/c1c[nH]c2ccccc12)c1sc2ccccc2c1Cl | 2.2 | 65.3* | 8.7 | 36.1 | 52.5* | -1.7
CNc1ccccc1 | nt | -4.4 | 12.8 | 3.8 | 8.5 | nt
CN(C)S(=O)(=O)c1cccc(NC(=O)c2cccc(N3C(=O)CCC3=O)c2)c1 | nt | 7.1 | 0.1 | -11.5 | 2.4 | nt
CN1C(=O)C(CC#N)(C2(CC#N)C(=O)N(C)c3ccccc32)c2ccccc21 (stereo unspecified) | nt | nt | 13.8 | nt | nt | nt
Cc1ccc(CCNC(=O)c2sc3nc4n(c(=O)c3c2C)CCC4)cc1 | -6.1 | 5.0 | 4.8 | 0.2 | -2.2 | 10.7
CC(c1ccco1)N(C(=O)COc1ccc(Cl)cc1Cl)c1ccccn1 (stereo unspecified) | 41.5* | -1.4 | 8.9 | -2.9 | 6.2 | 8.0
CCOc1cccc(CNc2ccc(O)cc2)c1OCc1ccccc1Cl | 1.3 | 28.0 | 30.4 | 55.2* | 9.0 | -11.8
CCC(=O)N1CCCC(C)(C(=O)Nc2ccc(C)c(C)c2)C1 (stereo unspecified) | nt | nt | 15.8 | nt | nt | nt
CCOc1cccc(CNc2ccc(O)cc2)c1OCc1ccc(Cl)cc1Cl | 5.2 | 0.8 | 68.9* | 8.1 | 2.9 | -9.4
Cc1ccc(-c2[nH]ncc2CN2CCN(C(=O)c3cccs3)CC2)cc1C | -4.7 | -15.0 | -3.7 | -4.7 | -13.7 | -11.5
SMILES | HSP90 inh | SENP6 block | SENP8 block-1 | SENP7 block | SENP8 block-2 | Platelet DG rel
O=C(Nc1ccc(S(=O)(=O)Nc2nccs2)cc1)c1ccc(F)cc1 | -1.6 | 11.0 | 10.4 | 13.0 | 0.7 | -3.3
O=C(CCc1ccccc1)Nc1ccc(NC(=O)c2ccco2)cc1 | -1.5 | 10.0 | 5.4 | 1.1 | 10.0 | 1.8
COc1ccc(-c2nc3ccccn3c2C=O)cc1 | -0.7 | 62.2* | -8.1 | 55.4* | 47.5 | 12.8
CC1=NN(c2ccc([N+](=O)[O-])cc2)C(=O)C1 | nt | nt | 71.0* | nt | nt | nt
COc1cc2c(cc1OC)-c1cc(Nc3ccc(C)cc3)nc(=O)n1CC2 | -3.3 | -16.0 | -156.4 | 2.2 | 5.2 | 113.0*
CCOc1ccc(N=Nc2c(=O)[nH]n3c(C)cc(C)nc23)cc1 | 2.1 | -3.0 | 52.6* | -13.8 | -7.2 | 2.2
Cc1cc(/C=N/Nc2ccc([N+](=O)[O-])cn2)c(C)n1-c1ccccc1 | 16.3* | -6.6 | 35.0 | 7.2 | 3.3 | 3.2
O=C(Nc1ccccc1)O[C@@H]1C[C@H]2CCC(=O)N3CC[C@@H](C1)[C@@H]23 | -8.0 | 56.4* | nt | 59.8* | 54.6* | 10.0
Cc1nn(-c2ccccc2)c2c1C(c1c(C)[nH]c(C#N)c1C)C(C#N)=C(N)O2 (stereo unspecified) | 36.4* | -1.9 | 38.4 | -3.3 | -1.8 | nt
CCc1ccc(/C=C2\Oc3c(ccc(O)c3CN3CCN(CCO)CC3)C2=O)cc1 | 2.5 | -18.0 | -228.2 | -7.4 | -6.8 | 5.3
COC(=O)c1ccc(/C=C2/SC(=S)N(CCCC(=O)Nc3ccccn3)C2=O)cc1 | 2.5 | -22.0 | 32.8 | 8.2 | -11.4 | 0.8
O=C(Nc1n[nH]c(=S)s1)c1ccc2ccccc2c1 | -2.1 | 91.4* | -17.3 | 63.0* | 81.7* | 4.5
CC(C)=CCOc1ccc2c(C)c(CCC(=O)N3C[C@H]4C[C@@H](C3)c3cccc(=O)n3C4)c(=O)oc2c1C | nt | nt | 1.0 | nt | nt | nt
COc1ccc(CN2CCNC(=O)C2CC(=O)NCC2CCOCC2)c(F)c1 (stereo unspecified) | -6.0 | 0.7 | -27.7 | -4.8 | -2.9 | -7.5
O=C(Nc1nc(-c2ccco2)c(-c2ccco2)s1)c1cnccn1 | nt | -115.1 | nt | -21.1 | -10.0 | -6.9
COc1cc(C2Nc3cccc4cccc(c34)N2)cc(OC)c1O | -1.5 | 18.7 | 58.0* | 97.6* | 8.5 | nt
C#Cc1ccc([C@@H]2C=C(C(=O)O)O[C@H](OCc3ccc(CO)cc3)C2)cc1 | 16.4* | -10.0 | 6.3 | 4.1 | -5.8 | -1.4
CC(=O)c1cccc(NC(=O)C(=O)Nc2cccc3ccccc23)c1 | 1.3 | 2.0 | 7.2 | 35.0 | -1.6 | 0.2
COc1ccc(Cl)cc1NC(=O)CN(C)C(=O)c1cc2c(s1)CCC(C)C2 (stereo unspecified) | nt | -15.3 | 1.9 | 2.3 | -9.1 | -1.8
COc1cc2c(cc1OC)-c1cc(Nc3ccc4c(c3)OCCO4)nc(=O)n1CC2 | 13.0 | 3.5 | -231.7 | -7.2 | -4.9 | 50.7*
O=C1CC(Sc2nnnn2-c2ccccc2)C(=O)N1c1cccc(Cl)c1 (stereo unspecified) | 2.7 | -6.6 | 10.4 | 8.6 | -14.5 | 55.0*
COc1cccc(/C=N/Nc2ccc(S(=O)(=O)O)cc2)c1O | -1.8 | 16.6 | -94.8 | -10.5 | 3.5 | 55.5*
COc1cccc2sc3ccc(C#Cc4ccc(N)cc4)cc3c(=O)c12 | 1.1 | -2.3 | -23.8 | 14.1 | -9.7 | 1.0
N/C(=N\OC(=O)c1cc(Cl)ccc1Cl)c1ccncc1 | -4.7 | -14.1 | 14.8 | 1.8 | 1.5 | -3.7
O=S(=O)(NCCc1cn2ccccc2n1)c1ccc2c(c1)CCCC2 | -3.1 | -18.6 | -48.4 | 12.3 | -8.1 | 57.0*
O=C(O)c1ccc(N=NNc2cccc([N+](=O)[O-])c2)cc1 | 6.8 | 94.9* | 40.2* | 98.2* | 95.6* | 11.8
O=C1c2cccc(NCCCNCCO)c2C(=O)c2cccc(NCCCNCCO)c21 | nt | nt | 56.7* | nt | nt | nt
